Measurements: PubChem BioAssay (NCI)
About 83,000 compounds went through this panel and 20% of them were active in at least one assay; those are over-represented in the sample as a whole.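 Testing used 96-well plates and a 48-hour single-concentration exposure. Example: -40 means 40% of the starting cells died.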 Calls of active or inactive are those of the source. How the source made its calls: active means growth percent below 10; inactive means the rest.

Experiments:
Experiment in all cases: NCI-60 one-dose screen, 48 h (100 = growth as untreated, 0 = no growth, -100 = all killed)
Details in all cases: 10 µM unless noted
NCI-H23 lung = test system: NCI-H23 lung
NCI-H226 lung = test system: NCI-H226 lung
NCI-H322M lung = test system: NCI-H322M lung
HOP-62 NSCLC = test system: HOP-62 NSCLC
NCI-H460 lung = test system: NCI-H460 lung
HOP-92 NSCLC = test system: HOP-92 NSCLC
NCI-H522 lung = test system: NCI-H522 lung
A549/ATCC NSCLC = test system: A549/ATCC NSCLC
786-0 renal = test system: 786-0 renal
COLO 205 colon = test system: COLO 205 colon
DU-145 prostate = test system: DU-145 prostate
K-562 leukemia = test system: K-562 leukemia
MALME-3M melanoma = test system: MALME-3M melanoma
MDA-MB-231 breast = test system: MDA-MB-231 breast
RXF 393 renal = test system: RXF 393 renal
SF-268 CNS = test system: SF-268 CNS
SF-295 CNS = test system: SF-295 CNS
SF-539 CNS = test system: SF-539 CNS
UACC-257 melanoma = test system: UACC-257 melanoma
M14 melanoma = test system: M14 melanoma

Measured: growth

O=C(CSc1nc2ccccc2c(=O)n1-c1ccc(Cl)c(Cl)c1)Nc1ccc(S(=O)(=O)Nc2ccc(Cl)nn2)cc1
inactive: NCI-H23 lung 91.6% | NCI-H226 lung 90.9% | NCI-H322M lung 91.7% | HOP-62 NSCLC 87.8% | NCI-H460 lung 99.4% | HOP-92 NSCLC 72.5% | NCI-H522 lung 90% | A549/ATCC NSCLC 91.9% | 786-0 renal 98.9% | COLO 205 colon 94.9% | DU-145 prostate 101% | K-562 leukemia 96.5% | MALME-3M melanoma 98.5% | MDA-MB-231 breast 90.8% | RXF 393 renal 88.1% | SF-268 CNS 100% | SF-295 CNS 101% | SF-539 CNS 90.7% | UACC-257 melanoma 93.5% | M14 melanoma 86.2%

CN(C)c1ccc(/C=N/Nc2nc(N/N=C/c3ccc(N(C)C)cc3)nc(N3CCCCC3)n2)cc1
inactive: NCI-H23 lung 96.7% | NCI-H226 lung 102% | NCI-H322M lung 100% | HOP-62 NSCLC 81.8% | NCI-H460 lung 70.9% | HOP-92 NSCLC 84% | NCI-H522 lung 96.2% | A549/ATCC NSCLC 78.5% | 786-0 renal 88.2% | COLO 205 colon 83.5% | DU-145 prostate 77.5% | MDA-MB-231 breast 68.6% | RXF 393 renal 93.3% | SF-268 CNS 105% | SF-295 CNS 107% | UACC-257 melanoma 104% | M14 melanoma 72.8%
active: K-562 leukemia 3.08% | MALME-3M melanoma -67.3% | SF-539 CNS -12.3%

CC[C@H](CC[C@@H](C)[C@H]1CC[C@H]2[C@@H]3CC(=O)C4=CC(=O)/C(=C/c5ccc([N+](=O)[O-])cc5)C[C@]4(C)[C@H]3CC[C@]12C)C(C)C
inactive: NCI-H23 lung 103% | NCI-H226 lung 103% | NCI-H322M lung 103% | HOP-62 NSCLC 104% | NCI-H460 lung 106% | HOP-92 NSCLC 114% | NCI-H522 lung 97.4% | A549/ATCC NSCLC 99% | 786-0 renal 99% | COLO 205 colon 118% | DU-145 prostate 104% | K-562 leukemia 81.4% | MALME-3M melanoma 101% | MDA-MB-231 breast 98.2% | RXF 393 renal 120% | SF-268 CNS 108% | SF-295 CNS 97.1% | SF-539 CNS 97.3% | UACC-257 melanoma 110% | M14 melanoma 89.7%

C#Cc1nc(C(=O)NCCCCCCC(=O)NO)cs1
inactive: NCI-H226 lung 39.1% | NCI-H322M lung 29.4% | HOP-62 NSCLC 16.9% | NCI-H460 lung 16% | A549/ATCC NSCLC 10.2% | UACC-257 melanoma 23% | M14 melanoma 16.6%
active: NCI-H23 lung -74.6% | HOP-92 NSCLC -74.6% | NCI-H522 lung -58.5% | 786-0 renal -83.4% | COLO 205 colon -61.7% | DU-145 prostate -51.1% | K-562 leukemia 5.86% | MALME-3M melanoma -61% | MDA-MB-231 breast -71.8% | RXF 393 renal -78.7% | SF-268 CNS 2.01% | SF-295 CNS -2.7% | SF-539 CNS -80.1%
